According to PubChem BioAssay (Tox21):
Results filed as inconclusive are left out. A call without a number means that no potency is given here. Activity calls are given as the source filed them. The call rests on the fitted dose curve; in most records, active means well fitted activation curve with a large enough effect in the repeat runs; inconclusive means weak or mixed curves; inactive means no such curve, though single readings can be large or run the other way.

Test: qHTS assay for small molecules that induce genotoxicity in human embryonic kidney cells expressing luciferase-tagged ATAD5 (AID 651632); further: nearly all actives have a fitted effect of over 15% in size
Details: HEK293T ATAD5-luciferase induction, 16 h; series mostly up to 83.3 µM
Text: U.S. Tox21 Program National Center for Advancing Translational Sciences [NCATS] NIH Chemical Genomics Center [NCGC] U.S. Environmental Protection Agency [EPA] National Institutes of Environmental Health Sciences [NIEHS] National Toxicology Program [NTP] U.S. Food and Drug Administration [FDA] Tox21 Assay Overview: As cancer cells divide rapidly and during every cell division they need to duplicate their genome by DNA replication. The failure to do so results in the cancer cell death. Based on this concept, many chemotherapeutic agents were developed but have limitations such as low efficacy and severe side effects etc. A new cell based assay was developed to find the compounds that effectively block DNA replication either by directly damaging DNA or by inhibiting other cellular mechanisms. Enhanced Level of Genome Instability Gene 1 (ELG1; human ATAD5) protein levels increase in response to various types of DNA damage. Using a luciferase reporter-gene tagged with ATAD5, a cell-based assay [developed by Kyungjae Myung, NHGRI, NIH] was used to measure the induction of ATAD5 in human embryonic kidney cells (HEK293T). So, increase in luciferase activity can be used to identify the compounds that cause genetic stress.
Tox21 Assay Protocol Summary: For genotoxicity screening, 2,000 cells in 5 uL/well were dispensed into white, solid-bottom 1536-well plates using a Multidrop Combi (Thermo Scientific) dispenser. Following transfer of 23 nL compound or DMSO vehicle by a pin tool, the plates were incubated 16 hr at 37C and 5% CO2. 5 ul Amplite (AAT Bioquest, Inc.) was then added to each plate and following 30 min incubation at room temperature, luciferase activity was quantified on a ViewLux CCD-based plate reader.

Row | SMILES | Potency
1 | Cc1ccc(C)o1 | inactive
2 | N#CCCNCCC#N | inactive
3 | Cc1ccc2c(ccc3ccccc32)c1 | inactive
4 | CN(C)CC[C@@H](c1ccc(Br)cc1)c1ccccn1 | inactive
5 | CN(c1nccc(=O)[nH]1)C1CCN(c2nc3ccccc3n2Cc2ccc(F)cc2)CC1 | inactive
6 | CCOC(=O)C1=NN(c2ccccc2)C(=O)C1 | inactive
7 | C[C@H](CCC(=O)O)[C@H]1CC[C@H]2[C@@H]3[C@H](O)C[C@@H]4C[C@H](O)CC[C@]4(C)[C@H]3CC[C@]12C | inactive
8 | CCN(CC)C(C)CN1c2ccccc2Sc2ccccc21 (stereo not given) | inactive
9 | Oc1ccc2c(c1)OCO2 | inactive
10 | O=C(O)COC(=O)Cc1ccccc1Nc1c(Cl)cccc1Cl | inactive
11 | C=CC(=O)OCCOC(=O)CCC(=O)O | inactive
12 | CC(C)(C)c1ccc(S)cc1 | inactive
13 | Cc1ccccc1N=Nc1ccc(N=Nc2c(O)ccc3ccccc23)c(C)c1 | inactive
14 | NCCCOCCOCCOCCCN | inactive
15 | CCCCCCOC(=O)CCC | inactive
16 | CC(C)c1ccc2c(C(C)C)cc(C(C)C)c(S(=O)(=O)O)c2c1 | inactive
17 | NC(=S)N/N=C/c1cccnc1 | inactive
18 | OC(CCN1CCCCC1)(c1ccccc1)C1CCCCC1 (stereo not given) | inactive
19 | Oc1ccc(Cc2ccccc2)cc1 | inactive
20 | CC(C)CC=O | inactive

Row | SMILES | Potency
21 | CN(C)CCCOc1nn(Cc2ccccc2)c2ccccc12 | inactive
22 | O=C(O)C1CCC(C(=O)O)CC1 (stereo not given) | inactive
23 | CCCCC(CC)(CO)CO | inactive
24 | CC(=O)N(O)CCCCCNC(=O)CCC(=O)N(O)CCCCCNC(=O)CCC(=O)N(O)CCCCCN | inactive
25 | CCCCCC(CO)CCC (stereo not given) | inactive
26 | CCOc1ccc(NC(=O)CC(C)=O)cc1 | inactive
27 | CC(=O)/C(C)=C/C1C(C)=CCCC1(C)C (stereo not given) | inactive
28 | Cc1c(Cn2ccnc2)c2ccccc2n1CCC(=O)O | inactive
29 | C=CC(C)(CCC=C(C)C)OC(=O)c1ccccc1 (stereo not given) | inactive
30 | Cc1nc2ccccc2n1Cc1ccc(Cl)cc1 | inactive
31 | NC(N)=N/N=C/c1c(Cl)cccc1Cl | inactive
32 | CCCCCCCCCC=O | inactive
33 | CC(=O)O[C@@H]1C(=O)O[C@@H]2[C@H]1OC(=O)[C@@H]2OC(C)=O | inactive
34 | Cc1ccc(C(C)c2ccc(C)c(C)c2)cc1C | inactive
35 | O=S1(=O)c2cccc3cccc(c23)N1CCCN1CCN(c2ccc(F)cc2)CC1 | inactive
36 | CC(=O)/C=C/C1C(C)=CCCC1(C)C (stereo not given) | inactive
37 | CN(C)C/C=C(/c1ccc(Br)cc1)c1cccnc1 | inactive
38 | O=C(O)Cc1sc(-c2ccccc2)nc1-c1ccc(Cl)cc1 | inactive
39 | Oc1ccc(O)c2c(O)cccc12 | inactive
40 | CN1CCN(C2=Nc3ccccc3Sc3ccc(Cl)cc32)CC1 | inactive
